# Paper PMC5540273 (PLoS ONE, 2017)
# Experiments:
# Conditions in all cases: concentration: 1 μM, replicates: in singlicate; n = 1
# CDK4-cyclinD3 = system: CDK4-cyclinD3
# CDK4 = system: CDK4
# CDK5 = system: CDK5
# CDK7 = system: CDK7
# CDK8 = system: CDK8
# CDK9 = system: CDK9
# CDKL1 = system: CDKL1
# CDKL2 = system: CDKL2
# CDKL3 = system: CDKL3
# CDKL5 = system: CDKL5
# CHEK1 = system: CHEK1
# CHEK2 = system: CHEK2
# CIT = system: CIT
# CLK1 = system: CLK1
# CLK2 = system: CLK2
# CLK3 = system: CLK3
# CLK4 = system: CLK4
# CSF1R-autoinhibited = system: CSF1R-autoinhibited
# CSF1R = system: CSF1R
# CSK = system: CSK
# 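Note: KINOMEscan kinase panel screen.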
Structure (SMILES),%Inh (CDK4-cyclinD3) [%],%Inh (CDK4) [%],%Inh (CDK5) [%],%Inh (CDK7) [%],%Inh (CDK8) [%],%Inh (CDK9) [%],%Inh (CDKL1) [%],%Inh (CDKL2) [%],%Inh (CDKL3) [%],%Inh (CDKL5) [%],%Inh (CHEK1) [%],%Inh (CHEK2) [%],%Inh (CIT) [%],%Inh (CLK1) [%],%Inh (CLK2) [%],%Inh (CLK3) [%],%Inh (CLK4) [%],%Inh (CSF1R-autoinhibited) [%],%Inh (CSF1R) [%],%Inh (CSK) [%]
CN(C(=O)c1ccc(-c2cc(-c3c[nH]nc3-c3ccccn3)ccn2)cc1)C1CCOCC1 [GW810083],0,15,0,9,45,0,21,0,47,0,0,12,5,23,0,0,0,31,20,0
Fc1ccc(-c2nn3c(OCC(F)(F)F)cccc3c2-c2ccncc2)cc1 [GW514784],0,46,0,0,57,0,8,4,0,0,0,30,99.1,2,0,0,0,36,0,0
COC(=O)Nc1nc2cc(Oc3ccc(NC(=O)Nc4cc(F)ccc4F)cc3)ccc2[nH]1.Cl [GW701424],5,0,0,37,42,0,0,36,0,0,0,21,99,29,0,14,40,50,99.7,0
CNc1ncnc2[nH]ncc12 [SKF-18355],0,17,0,0,0,0,8,30,19,3,0,0,9,19,8,9,0,0,0,0
CSc1ccc(-c2cc3ncnc(SCC(=O)O)c3s2)cc1,0,0,22,25,0,33,4,0,0,0,0,2,1,0,0,0,0,17,18,0
CN(C1=C(c2ccccc2)C(=O)NC1=O)c1ccccc1 [SB-334860],9,5,6,15,4,9,6,0,0,8,0,16,37,24,12,0,6,0,18,6
Fc1ccc(-c2ncn(CCCN3CCOCC3)c2-c2cccnc2)cc1 [SB-211743],0,1,0,8,0,0,28,0,0,0,0,0,0,24,0,11,2,0,0,0
O=C(NCCNc1ccnc(Nc2ccc(F)cc2)n1)c1cc2ccccc2s1 [GSK1379874],0,0,0,0,38,0,8,5,0,0,2,0,22,29,0,26,37,8,0,0
COc1ccc(CNC(=O)NC2CCN(c3ccnc(Nc4ccc(OC)cc4)n3)C2)cc1 (stereo not shown) [GSK1379727],0,48,0,0,42,0,4,21,0,0,0,27,19,19,0,0,14,16,0,0
COc1ccc(S(=O)(=O)NC2CCN(c3cc(C)nc(Nc4cccc(C#N)c4)n3)CC2)cc1.O=C(O)C(F)(F)F [GSK1653539],0,38,0,0,4,0,15,0,0,0,0,14,0,20,0,56,3,0,1,0
O=C(NCCCN1CCOCC1)c1cccc(Nc2nccc(Nc3ccc(Oc4ccccc4)cc3)n2)c1 [GW663929],0,16,0,20,34,19,5,28,0,0,9,40,9,22,28,0,11,9,33,88
COc1ccc(Nc2ncc(C#N)c(Nc3ccccc3C(N)=O)n2)cc1N1CCN(C)CC1.Cl [GSK1558669],90,93.9,99.7,99.8,0,72,89,94.7,0,29,100,78,69,99.8,99.3,85,99.7,67,99.9,85
Cc1cccc(Cn2ccn3c(=O)cc(N4CCOCC4)nc23)c1 [GSK2297542],0,6,0,0,31,0,20,29,0,0,13,4,23,50,20,58,45,8,11,55
O=C(Nc1cccc(-c2nn3ncccc3c2-c2ccnc(Nc3cccc(C(F)(F)F)c3)n2)c1)c1c(F)cccc1F [GSK299495],9,18,0,0,24,0,0,14,0,0,5,0,0,18,100,0,25,8,98.1,88
c1ccc(-c2n[nH]cc2-c2ccnc3ccccc23)nc1 [GW271431],0,0,0,0,5,0,7,5,0,6,5,0,41,28,7,55,20,11,6,0
Cc1cn2c(=O)cc(N3CCOCC3)nc2n1Cc1cccc(Cl)c1Cl [GSK2334006],0,3,2,0,15,0,0,3,0,2,25,0,17,35,0,11,26,0,5,0
C[C@@H](Oc1cc(-n2cnc3ccc(NC(=O)NC(C)(C)C)cc32)sc1C(N)=O)c1ccccc1Cl [GSK346294],1,34,0,0,45,0,14,5,0,0,10,19,0,18,7,22,40,15,6,1
O=C(c1ccc(-c2cc(-c3c[nH]nc3-c3ccccn3)ccn2)cc1)N1CCOCC1 [GW812171],0,1,0,17,7,0,25,8,0,0,0,0,0,0,0,0,0,12,16,51
Cn1cc(-c2ccc3c(c2)CCN3C(=O)Cc2ccccc2Cl)c2c(N)ncnc21 [GSK2608885],0,22,0,1,7,0,0,17,0,10,35,4,65,25,0,1,0,0,99.8,97.6
COc1cc2c(cc1OCCN1CCN(C)CC1)ncc1c3ccc(C#N)cc3[nH]c21,0,0,9,99.7,3,14,32,6,0,0,83,45,99.2,96.7,86,25,92.6,99.3,49,0
